Bioassay records deposited in PubChem by several laboratories.
aDG glyco act: alpha-DG glycosylation activation; Pro5-aDG cells, alpha-DG glycosylation AlphaScreen (IIH6); 0% Pro5, 100% B10-LARGE cell signal; actives 0.22% (n = 360,000); activation, % at 10 µM; AID 624168;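 active = activation of at least 8% versus controls, or a plate z-score of at least 8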;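 note: Pro5 are CHO cells carrying HIG-tagged alpha-DG that lacks glycosylation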
ADAM17 inh: inhibits human ADAM17; recombinant ADAM17, EDANS/DABCYL FRET peptide cleavage; inhibition, % at 6.95 µM; actives 0.83% (n = 370,000);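 active = inhibition above the mean of compounds lying between control limits plus 3 SD, set per campaign, cut at about 8.5% in these data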;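 note: 0% = DMSO-only wells as the low control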
GRIN3A LBD mod: NR3A (human) ligand-binding domain modulation; Tm shift relative to glycine control, % at 25 µM; AID 1259313; actives 2.5% (n = 340,000); NR3A LBD differential scanning fluorimetry, Tm shift; 0% = protein alone, 100% = glycine-bound protein;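 active = melting temperature shift of at least 10% of the positive control shift, at one fixed dose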
FAS-TE inh: FAS thioesterase (human) inhibition; actives 0.67% (n = 360,000); AID 602261; inhibition, % at 15 µM; recombinant FAS-TE, OMFH fluorogenic substrate, fluorescence endpoint;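 active = compounds whose normalised, plate-corrected inhibition of enzyme fluorescence in the single-dose primary screen is 50% or more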;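 note: 0% = DMSO with enzyme and 100% = substrate without enzyme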
ADAM10 inh: inhibitors of human ADAM10; actives 0.62% (n = 370,000); AID 720582; O14672; recombinant ADAM10, EDANS/DABCYL FRET peptide cleavage, 3 h; inhibition, % at 7 µM;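 active = inhibition above a per-campaign cutoff equal to the mean of compounds falling between control-based bounds plus 3 SD, cut at about 20% in these data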;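 note: 0% = DMSO wells while the 100% control is not disclosed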
Target sequence (O14672 214-748 limits assumed): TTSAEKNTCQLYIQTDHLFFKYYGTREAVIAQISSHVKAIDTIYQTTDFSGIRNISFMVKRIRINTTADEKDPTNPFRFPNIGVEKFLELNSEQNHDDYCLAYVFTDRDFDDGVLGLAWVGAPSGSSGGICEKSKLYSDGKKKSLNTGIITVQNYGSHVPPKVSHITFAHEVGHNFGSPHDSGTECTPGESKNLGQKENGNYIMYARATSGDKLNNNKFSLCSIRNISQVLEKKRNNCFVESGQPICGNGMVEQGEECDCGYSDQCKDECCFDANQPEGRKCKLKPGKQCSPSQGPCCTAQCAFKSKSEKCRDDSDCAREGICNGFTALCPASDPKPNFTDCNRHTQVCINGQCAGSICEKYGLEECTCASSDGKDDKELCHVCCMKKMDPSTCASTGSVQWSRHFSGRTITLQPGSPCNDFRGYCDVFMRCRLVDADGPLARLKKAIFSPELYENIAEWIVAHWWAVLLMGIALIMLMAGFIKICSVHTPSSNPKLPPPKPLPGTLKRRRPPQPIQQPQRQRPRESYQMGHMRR
ADAM10 counter: inhibits human ADAM10 in ADAM17 exosite counter-screen | shares compounds with ADAM17 inh | recombinant ADAM10, EDANS/DABCYL FRET peptide cleavage, 3 h | inhibition, % at 6.95 µM | actives 47% (n = 2,900);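 active = mean inhibition over the triplicate runs exceeds the activity threshold set in the earlier primary screen, cut at about 20% in these data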;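 note: 0% = DMSO wells and 100% = marimastat wells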
ADAM17 confirm: human ADAM17 inhibition, confirmation. recombinant ADAM17, EDANS/DABCYL QFRET peptide cleavage. actives 65% (n = 2,900). inhibition, % at 6.95 µM. shares compounds with ADAM17 inh. AID 743257;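 active = mean inhibition across replicates above the hit cutoff set in the primary screen, cut at about 8.5% in these data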;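 note: 0% = DMSO wells and 100% = marimastat wells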
An asterisk follows results filed as active. This is a sample that favours compounds with a hit; in the whole collection about 4% have one here.

For CC(C)(C)N(Cc1ccccc1)C(=O)CSc1nc2ccccc2c(=O)[nH]1 the results were aDG glyco act 0, ADAM17 inh 9.0*, GRIN3A LBD mod 0, FAS-TE inh 5, ADAM10 inh 16, ADAM10 counter 10 and ADAM17 confirm 6.
Screening Cc1cc(S(=O)(=O)NCc2ccccc2)ccc1OCC(=O)Nc1cccc([N+](=O)[O-])c1 returned aDG glyco act 0, ADAM17 inh 8.7*, GRIN3A LBD mod 11*, FAS-TE inh 37, ADAM10 inh 18, ADAM10 counter 35* and ADAM17 confirm 22*.
For O=C(C[n+]1cc(-c2ccc(F)cc2)n2c1CCC2)N1c2ccccc2Sc2ccccc21 the results were aDG glyco act 0, ADAM17 inh -7, GRIN3A LBD mod -3, FAS-TE inh 1 and ADAM10 inh 1.
For Cn1c(=O)c(Nc2ccc(O)cc2)c2c3c(cccc31)C(=O)c1ccccc1-2 the results were aDG glyco act 0, ADAM17 inh 9.2*, GRIN3A LBD mod -19, FAS-TE inh 18, ADAM10 inh 17, ADAM10 counter 19 and ADAM17 confirm 15*.
`Fc1ccc(NCc2n[nH]c(=S)n2Cc2ccccc2)cc1` gave aDG glyco act 0, ADAM17 inh 11*, GRIN3A LBD mod -1, FAS-TE inh -2, ADAM10 inh 16, ADAM10 counter 11 and ADAM17 confirm 9.
COC(=O)[C@]12C[C@H](CC(=O)N3CCN(C(=O)C4CC4)CC3)C(=O)N(Cc3ccco3)C1=C[C@H](COCc1ccccc1)O[C@@H]2C was read as ADAM17 inh -4 and ADAM10 inh -5.
COc1ccc(CNC(=O)CCc2nnc3ccc(N4CCC5(CC4)OCCO5)nn23)cc1 was read as aDG glyco act 0, ADAM17 inh -4, GRIN3A LBD mod 1, FAS-TE inh -4 and ADAM10 inh -1.
Nc1c(Cl)ncnc1N/N=C/c1ccccn1 was read as ADAM17 inh -7, GRIN3A LBD mod -1 and ADAM10 inh -17.
`NS(=O)(=O)c1ccc(CNc2ncnc3sccc23)cc1` gave aDG glyco act 1, ADAM17 inh -4, GRIN3A LBD mod -4, FAS-TE inh -6 and ADAM10 inh -10.
`CC1CCCCC1NS(=O)(=O)c1ccc(S(=O)(=O)N2CCN(CCC#N)CC2)cc1` (stereo not given) gave aDG glyco act 0, ADAM17 inh -2, GRIN3A LBD mod -2, FAS-TE inh 9 and ADAM10 inh -8.
`COc1ccc(N=Cc2c(C)[nH][nH]c2=O)cc1` gave aDG glyco act 0, ADAM17 inh 8.8*, GRIN3A LBD mod -1, FAS-TE inh -4, ADAM10 inh 7, ADAM10 counter 13 and ADAM17 confirm 7.
`COc1ccc(OC)c(NC(=O)COC(=O)c2c3c(nc4ccccc24)CCCC3)c1` gave aDG glyco act -1, ADAM17 inh 11*, GRIN3A LBD mod -4, FAS-TE inh 23, ADAM10 inh 9, ADAM10 counter 16 and ADAM17 confirm 14*.
COc1cc(C(=O)NC(C)c2cnn(-c3ccccc3C)c2C)cc(OC)c1OC (stereo not given) was read as aDG glyco act 0, ADAM17 inh 1, GRIN3A LBD mod -6, FAS-TE inh -10 and ADAM10 inh 2.
Screening CC1Cc2cc(/C(O)=C3/C(=O)C(=O)N(CCCN(C)C)C3c3ccncc3)ccc2O1 (stereo not given) returned aDG glyco act 0, ADAM17 inh -4, GRIN3A LBD mod -1, FAS-TE inh -5 and ADAM10 inh -2.
COCCNC(=S)N1C[C@H]2CON(C)[C@H]2C[C@H]1c1ccccc1Br was read as ADAM17 inh 9.4*, ADAM10 inh -2, ADAM10 counter -10 and ADAM17 confirm -2.
